The record followed here is the supplement of paper PMC10849652.

Of roughly 7,900 targets only a part is listed; those with a hit were picked by preference. About 0.6% of all pairs of compound and target were hits. Values without a mark were called inactive.

Sequence of UniProt Q9C0E8 (Q9C0E8 whole entry, looked up): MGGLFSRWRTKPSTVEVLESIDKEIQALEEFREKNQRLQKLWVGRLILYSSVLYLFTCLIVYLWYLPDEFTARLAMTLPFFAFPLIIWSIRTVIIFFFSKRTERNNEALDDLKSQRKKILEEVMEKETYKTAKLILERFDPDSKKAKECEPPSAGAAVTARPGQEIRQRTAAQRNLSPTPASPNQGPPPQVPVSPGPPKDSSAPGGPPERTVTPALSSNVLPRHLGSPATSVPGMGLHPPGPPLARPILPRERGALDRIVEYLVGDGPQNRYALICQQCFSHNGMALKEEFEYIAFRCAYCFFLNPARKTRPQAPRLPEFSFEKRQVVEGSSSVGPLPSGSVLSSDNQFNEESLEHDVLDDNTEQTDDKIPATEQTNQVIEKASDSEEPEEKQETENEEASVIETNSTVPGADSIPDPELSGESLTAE
Sequence of UniProt Q9NQX7 (Q9NQX7 whole entry, looked up): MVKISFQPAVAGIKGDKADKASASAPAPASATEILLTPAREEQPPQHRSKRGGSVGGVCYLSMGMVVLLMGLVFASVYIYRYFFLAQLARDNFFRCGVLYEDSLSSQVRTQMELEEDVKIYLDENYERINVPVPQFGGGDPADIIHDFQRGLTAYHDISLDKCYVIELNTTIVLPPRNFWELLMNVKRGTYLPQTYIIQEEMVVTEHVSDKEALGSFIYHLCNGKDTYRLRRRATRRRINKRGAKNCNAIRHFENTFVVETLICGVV
Sequence of UniProt O43513 (O43513 whole entry, looked up): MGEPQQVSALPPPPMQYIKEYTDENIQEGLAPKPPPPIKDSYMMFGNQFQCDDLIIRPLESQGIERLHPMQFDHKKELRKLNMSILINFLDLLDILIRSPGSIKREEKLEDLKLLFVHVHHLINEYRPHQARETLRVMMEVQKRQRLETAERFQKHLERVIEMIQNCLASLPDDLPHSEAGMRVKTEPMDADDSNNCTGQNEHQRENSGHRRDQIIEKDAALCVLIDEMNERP
Sequence of UniProt Q9P244 (Q9P244 whole entry, looked up): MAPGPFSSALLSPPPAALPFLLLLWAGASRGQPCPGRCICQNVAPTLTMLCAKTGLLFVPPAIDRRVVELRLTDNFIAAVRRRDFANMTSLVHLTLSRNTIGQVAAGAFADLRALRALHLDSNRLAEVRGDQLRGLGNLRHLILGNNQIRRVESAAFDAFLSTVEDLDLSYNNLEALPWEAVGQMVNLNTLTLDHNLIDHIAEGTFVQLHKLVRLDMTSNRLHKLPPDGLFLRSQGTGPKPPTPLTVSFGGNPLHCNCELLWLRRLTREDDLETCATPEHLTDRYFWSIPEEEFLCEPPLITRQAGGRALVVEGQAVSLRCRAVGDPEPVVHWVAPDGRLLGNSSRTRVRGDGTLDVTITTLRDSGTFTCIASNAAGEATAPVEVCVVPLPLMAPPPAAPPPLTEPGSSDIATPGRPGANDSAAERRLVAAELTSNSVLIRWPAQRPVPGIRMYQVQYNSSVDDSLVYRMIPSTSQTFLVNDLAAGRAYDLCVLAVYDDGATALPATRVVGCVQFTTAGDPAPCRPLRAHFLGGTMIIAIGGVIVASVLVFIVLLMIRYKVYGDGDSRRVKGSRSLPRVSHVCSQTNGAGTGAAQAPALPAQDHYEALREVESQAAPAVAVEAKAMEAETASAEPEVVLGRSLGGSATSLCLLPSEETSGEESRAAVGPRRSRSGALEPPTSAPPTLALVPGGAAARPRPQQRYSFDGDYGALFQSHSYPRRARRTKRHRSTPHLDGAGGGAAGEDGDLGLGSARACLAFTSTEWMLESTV
Sequence of UniProt Q9Y2U8 (Q9Y2U8 whole entry, looked up): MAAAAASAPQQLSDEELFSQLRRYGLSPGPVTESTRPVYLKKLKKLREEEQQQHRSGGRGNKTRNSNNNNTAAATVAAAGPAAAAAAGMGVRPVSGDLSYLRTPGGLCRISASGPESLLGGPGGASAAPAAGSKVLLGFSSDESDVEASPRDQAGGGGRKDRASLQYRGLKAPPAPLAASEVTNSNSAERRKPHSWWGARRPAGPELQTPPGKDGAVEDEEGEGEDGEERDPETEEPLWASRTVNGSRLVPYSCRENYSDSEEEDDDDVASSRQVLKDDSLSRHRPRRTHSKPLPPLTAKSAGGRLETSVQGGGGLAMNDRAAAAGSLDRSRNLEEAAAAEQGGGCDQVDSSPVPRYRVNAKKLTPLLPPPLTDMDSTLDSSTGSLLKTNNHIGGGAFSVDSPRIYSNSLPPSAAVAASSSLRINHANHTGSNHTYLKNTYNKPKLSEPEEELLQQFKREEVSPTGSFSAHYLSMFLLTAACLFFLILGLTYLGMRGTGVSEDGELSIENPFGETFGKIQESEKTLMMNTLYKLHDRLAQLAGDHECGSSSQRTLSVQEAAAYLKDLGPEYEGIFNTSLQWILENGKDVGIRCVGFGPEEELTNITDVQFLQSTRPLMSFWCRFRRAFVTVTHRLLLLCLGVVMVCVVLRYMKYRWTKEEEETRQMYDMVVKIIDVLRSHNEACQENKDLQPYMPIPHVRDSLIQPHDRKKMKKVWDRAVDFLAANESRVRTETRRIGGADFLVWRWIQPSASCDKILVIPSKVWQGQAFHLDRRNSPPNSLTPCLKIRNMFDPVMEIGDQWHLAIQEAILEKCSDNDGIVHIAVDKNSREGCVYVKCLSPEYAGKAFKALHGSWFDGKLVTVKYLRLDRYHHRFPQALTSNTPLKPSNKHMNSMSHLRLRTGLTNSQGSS
Sequence of UniProt O95373 (O95373 whole entry, looked up): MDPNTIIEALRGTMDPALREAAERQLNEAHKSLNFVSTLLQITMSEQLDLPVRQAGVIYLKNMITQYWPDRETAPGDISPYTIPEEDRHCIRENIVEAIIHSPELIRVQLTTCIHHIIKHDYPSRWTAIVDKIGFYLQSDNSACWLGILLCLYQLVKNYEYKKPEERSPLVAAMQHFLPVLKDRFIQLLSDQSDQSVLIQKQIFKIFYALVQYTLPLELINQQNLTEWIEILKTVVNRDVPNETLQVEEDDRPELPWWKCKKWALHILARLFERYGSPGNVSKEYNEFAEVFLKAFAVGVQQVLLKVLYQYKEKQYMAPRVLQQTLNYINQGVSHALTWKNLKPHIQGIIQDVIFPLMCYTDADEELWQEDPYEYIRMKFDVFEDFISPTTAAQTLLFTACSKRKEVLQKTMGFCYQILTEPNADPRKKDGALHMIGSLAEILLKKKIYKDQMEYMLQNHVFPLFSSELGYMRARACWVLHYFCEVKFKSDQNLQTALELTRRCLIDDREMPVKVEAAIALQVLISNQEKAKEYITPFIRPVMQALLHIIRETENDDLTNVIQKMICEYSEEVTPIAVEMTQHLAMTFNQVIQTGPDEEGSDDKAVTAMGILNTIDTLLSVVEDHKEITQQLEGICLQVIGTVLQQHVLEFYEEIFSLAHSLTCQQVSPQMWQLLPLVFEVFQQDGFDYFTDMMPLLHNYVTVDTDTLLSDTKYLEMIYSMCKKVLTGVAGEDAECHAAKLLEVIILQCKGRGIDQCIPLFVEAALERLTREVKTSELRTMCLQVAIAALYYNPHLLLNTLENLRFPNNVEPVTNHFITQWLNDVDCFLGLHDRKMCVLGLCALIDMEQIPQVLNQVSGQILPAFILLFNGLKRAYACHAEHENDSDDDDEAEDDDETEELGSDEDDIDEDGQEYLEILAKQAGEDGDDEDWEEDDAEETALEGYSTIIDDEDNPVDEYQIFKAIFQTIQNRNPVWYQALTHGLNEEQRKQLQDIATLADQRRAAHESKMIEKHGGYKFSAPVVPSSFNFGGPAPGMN
Sequence of UniProt O00629 (O00629 whole entry, looked up): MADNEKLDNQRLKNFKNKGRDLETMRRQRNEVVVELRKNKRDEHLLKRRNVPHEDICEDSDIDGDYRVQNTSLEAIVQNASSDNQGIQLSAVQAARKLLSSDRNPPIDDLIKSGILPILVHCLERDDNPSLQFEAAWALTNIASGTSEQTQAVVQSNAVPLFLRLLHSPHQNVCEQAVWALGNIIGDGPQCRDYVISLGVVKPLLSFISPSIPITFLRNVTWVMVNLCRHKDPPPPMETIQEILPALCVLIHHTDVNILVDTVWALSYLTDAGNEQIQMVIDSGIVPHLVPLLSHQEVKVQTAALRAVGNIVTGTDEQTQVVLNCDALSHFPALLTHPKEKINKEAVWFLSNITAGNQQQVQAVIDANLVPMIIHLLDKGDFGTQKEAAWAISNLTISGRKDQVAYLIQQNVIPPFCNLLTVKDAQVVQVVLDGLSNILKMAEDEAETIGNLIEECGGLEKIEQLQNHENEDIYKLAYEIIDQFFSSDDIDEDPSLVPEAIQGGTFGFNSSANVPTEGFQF
Sequence of UniProt O94889 (O94889 whole entry, looked up): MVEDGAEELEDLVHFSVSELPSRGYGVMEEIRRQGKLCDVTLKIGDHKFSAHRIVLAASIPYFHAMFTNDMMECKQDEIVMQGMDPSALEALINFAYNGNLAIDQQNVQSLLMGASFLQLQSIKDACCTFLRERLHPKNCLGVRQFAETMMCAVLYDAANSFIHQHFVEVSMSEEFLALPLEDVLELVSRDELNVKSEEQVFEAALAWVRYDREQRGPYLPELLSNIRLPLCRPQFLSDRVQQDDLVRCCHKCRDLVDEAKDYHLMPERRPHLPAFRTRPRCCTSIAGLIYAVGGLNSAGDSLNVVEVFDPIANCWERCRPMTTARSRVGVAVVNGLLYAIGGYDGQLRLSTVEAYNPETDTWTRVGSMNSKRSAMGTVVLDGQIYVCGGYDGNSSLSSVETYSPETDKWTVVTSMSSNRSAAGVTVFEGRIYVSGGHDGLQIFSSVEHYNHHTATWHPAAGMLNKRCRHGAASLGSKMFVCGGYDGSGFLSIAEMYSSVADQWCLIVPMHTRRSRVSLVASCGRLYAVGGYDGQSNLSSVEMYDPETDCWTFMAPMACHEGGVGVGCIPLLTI
Sequence of UniProt Q8NC54 (Q8NC54 whole entry, looked up): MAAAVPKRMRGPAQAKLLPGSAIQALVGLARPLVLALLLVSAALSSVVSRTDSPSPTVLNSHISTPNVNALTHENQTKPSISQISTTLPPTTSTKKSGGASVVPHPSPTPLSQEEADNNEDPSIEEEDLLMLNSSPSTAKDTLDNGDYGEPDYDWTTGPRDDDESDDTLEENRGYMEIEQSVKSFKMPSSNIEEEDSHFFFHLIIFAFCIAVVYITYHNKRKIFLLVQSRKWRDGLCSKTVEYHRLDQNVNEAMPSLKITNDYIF

Compound in one experiment: C1=CC=C(C=C1)[C@H](COC2=CC3=C(C=C2)NC(=O)N3)NC(=O)C4=CC=CN(C4=O)CC5=CC(=C(C=C5)F)F
Kind of experiment: log2 fold change, soluble protein after heating vs DMSO (PISA); higher = thermal stabilisation; K562 cells, 10 uM, 30 min; active = over 0.2 and 3.5 SD of the protein, either way, in both replicates (recomputed). In short, it runs like this: (§1)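 K562 cells at 2×10^6 cells/mL were exposed to 10 μM compound for 30 min, then aliquots were heated for 3 min across 48°C-58°C, pooled, and extracted in PBS containing 0.5% NP-40 at 4°C. The supernatant after 21,000xg for 90 min was taken as soluble protein and measured by TMTpro 16plex LC-MS/MS with channel sums equalised. Thermal stability is reported relative to control samples, with values from duplicates. Fold changes are given on a log2 scale.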
For the target LEO1 (UniProt Q8WVC0), the log2 fold change was -0.009.

As to LRFN1 (UniProt Q9P244), the log2 fold change is -0.069.

With LNPK (UniProt Q9C0E8), the log2 fold change is 0.015.

For the target MASTL (UniProt Q96GX5), the log2 fold change was 0.047.

In the case of LGALS8 isoform 2 (UniProt O00214), the log2 fold change is -0.032.

In the case of MBLAC1 (UniProt A4D2B0), the log2 fold change was -0.019.

Regarding MIEF1 (UniProt L0R8F8), the log2 fold change is 0.072.

Take METTL18 (UniProt O95568): the log2 fold change was 0.

In the case of LMNA (UniProt P02545), the log2 fold change is 0.043.

For the target KPNB1 (UniProt Q14974), the log2 fold change was -0.035.

Take KDM5D isoform 3 (UniProt Q9BY66): the log2 fold change was 0.2.

Turning to MED1 (UniProt Q15648), the log2 fold change was -0.033.

Turning to MAD2L1 (UniProt Q13257), the log2 fold change was -0.045.

ITM2B (UniProt Q9Y287): the log2 fold change was 0.013.

As to MAP2K2 (UniProt P36507), the log2 fold change was 0.034.

Turning to MED8 isoform 2 (UniProt Q96G25), the log2 fold change was 0.011.

Take KLHDC4 (UniProt Q8TBB5): the log2 fold change is 0.048.

For LEMD3 (UniProt Q9Y2U8), the log2 fold change was 0.067.

As to MARK2 (UniProt E9PC69), the log2 fold change is -0.029.

With METAP1D (UniProt Q6UB28), the log2 fold change is 0.106.

Regarding MAP4K5 (UniProt Q9Y4K4), the log2 fold change is 0.055.

Regarding KLHL18 (UniProt O94889), the log2 fold change is 0.014.

With MARK3 (UniProt P27448), the log2 fold change was -0.042.

On to MAP2K3 isoform 3 (UniProt P46734), for which the log2 fold change was -0.091.

Consider MED7 (UniProt O43513), for which the log2 fold change was -0.049.

Turning to IGFBP4 (UniProt P22692), the log2 fold change was -0.019.

For MAPRE3 (UniProt Q9UPY8), the log2 fold change was -0.042.

For the target KCT2 (UniProt Q8NC54), the log2 fold change is 0.046.

Consider MAGOHB (UniProt Q96A72), for which the log2 fold change is 0.02.

As for LARP4B (UniProt Q92615), the log2 fold change was -0.003.

On to MCCC2 (UniProt Q9HCC0), for which the log2 fold change was 0.029.

KPNA4 (UniProt O00629): the log2 fold change is -0.017.

Consider ITM2C (UniProt Q9NQX7), for which the log2 fold change is -0.077.

For MFSD1 isoform 6 (UniProt Q9H3U5), the log2 fold change was 0.001.

Turning to MED16 (UniProt Q9Y2X0), the log2 fold change is -0.048.

For LONP2 (UniProt Q86WA8), the log2 fold change was -0.036.

With LSS (UniProt P48449), the log2 fold change was -0.077.

With IPO7 (UniProt O95373), the log2 fold change was -0.082.

Compound in a further experiment: CC1=C(SC2=C1C(=N[C@H](C3=NN=C(N32)C)CC(=O)N)C4=CC=C(C=C4)Cl)C
The experiment is described as above. In short, it runs like this:
as §1
Take LEO1 (UniProt Q8WVC0): the log2 fold change was 0.046.

As for LRFN1 (UniProt Q9P244), the log2 fold change was 0.183.

Regarding LNPK (UniProt Q9C0E8), the log2 fold change is 0.015.

Regarding MASTL (UniProt Q96GX5), the log2 fold change was 0.081.

For LGALS8 isoform 2 (UniProt O00214), the log2 fold change was 0.011.

MBLAC1 (UniProt A4D2B0): the log2 fold change is 0.067.

Regarding MIEF1 (UniProt L0R8F8), the log2 fold change was 0.026.

In the case of METTL18 (UniProt O95568), the log2 fold change was -0.027.

Take LMNA (UniProt P02545): the log2 fold change was -0.016.

KPNB1 (UniProt Q14974): the log2 fold change is -0.018.

On to KDM5D isoform 3 (UniProt Q9BY66), for which the log2 fold change is 0.086.

Turning to MED1 (UniProt Q15648), the log2 fold change is -0.009.

As for MAD2L1 (UniProt Q13257), the log2 fold change was 0.077.

As for ITM2B (UniProt Q9Y287), the log2 fold change is -0.068.

For MAP2K2 (UniProt P36507), the log2 fold change was 0.065.

With MED8 isoform 2 (UniProt Q96G25), the log2 fold change is -0.053.

For KLHDC4 (UniProt Q8TBB5), the log2 fold change is -0.074.

For the target LEMD3 (UniProt Q9Y2U8), the log2 fold change is 0.034.

For the target MARK2 (UniProt E9PC69), the log2 fold change was 0.038.

Take METAP1D (UniProt Q6UB28): the log2 fold change is -0.125.

As to MAP4K5 (UniProt Q9Y4K4), the log2 fold change is -0.039.

KLHL18 (UniProt O94889): the log2 fold change was 0.101.

For MARK3 (UniProt P27448), the log2 fold change is 0.039.

MAP2K3 isoform 3 (UniProt P46734): the log2 fold change is -0.051.

Regarding MED7 (UniProt O43513), the log2 fold change was 0.029.

Regarding IGFBP4 (UniProt P22692), the log2 fold change was -0.046.

Turning to MAPRE3 (UniProt Q9UPY8), the log2 fold change is 0.011.

As to KCT2 (UniProt Q8NC54), the log2 fold change was 0.024.

On to MAGOHB (UniProt Q96A72), for which the log2 fold change was 0.042.

In the case of LARP4B (UniProt Q92615), the log2 fold change was -0.013.

Regarding MCCC2 (UniProt Q9HCC0), the log2 fold change is 0.038.

Consider KPNA4 (UniProt O00629), for which the log2 fold change is 0.004.

As to ITM2C (UniProt Q9NQX7), the log2 fold change is 0.007.

MFSD1 isoform 6 (UniProt Q9H3U5): the log2 fold change is 0.045.

MED16 (UniProt Q9Y2X0): the log2 fold change is 0.012.

Consider LONP2 (UniProt Q86WA8), for which the log2 fold change is 0.009.

Turning to LSS (UniProt P48449), the log2 fold change was 0.059.

Turning to IPO7 (UniProt O95373), the log2 fold change was 0.031.
